test: CREB reporter modulators without forskolin, primary screen, cell-based, PC12, CRE-LacZ reporter, unstimulated (AID 1145); conditions: no forskolin, luminescence, 4.5 h, higher = more signal, called active from +8 up or from −8 down

z-score, inactive:
CCC(CC)C(O)C1C=CC2C(=O)NC(=O)C2N1Nc1ccc(Cl)cc1Cl (stereo not given) 0.243
C=C(CCCC)/C(=C/C[C@@H](OC(=O)c1ccncc1)c1ccc(OCCO)cc1)c1cc(C(=O)OC)ccc1OC 2.32
CO[C@H]1O[C@H](CO)[C@@H](OC(=O)Nc2cccc(F)c2)[C@H](OC(=O)Nc2ccccc2)[C@@H]1OC(=O)Nc1ccccc1 -0.459
C=C(COC)C(=O)CC[C@@H](OC(C)=O)c1ccc(CO)o1 0.363
COC(=O)[C@H](Cc1ccccc1)N1CC2=C[C@@H](C3CC3)n3c(=O)n(C)c(=O)n3[C@H]2[C@@H]1[C@@H](O)Cc1ccccc1 2.03
C=C[C@H](CO[Si](CC)(CC)CC)N(Cc1ccc(OC(C)=O)c(OC)c1)S(=O)(=O)c1ccc(Br)cc1 -0.263
C=CCOC(=O)[C@H]1[C@@H]2C(=O)O[C@@H](c3ccccc3)[C@@H](c3ccccc3)N2[C@@H](c2ccc(OCCOC(=O)[C@H]3C[C@H]4C(=O)N[C@@H](CCCCNC(C)=O)C(=O)N4[C@H]3c3ccc(O)cc3)cc2)[C@]12C(=O)Nc1ccc(I)cc12 5.04
CC(C)C(O)C1C=CC2C(=O)NC(=O)C2N1Nc1ccc(Cl)cc1Cl (stereo not given) 0.246
COc1ccc([Si](C)(C)[C@H]2[C@H](CCO)O[C@@]3(C(=O)N(Cc4ccc(N(C=O)c5ccccc5)cc4)c4ccccc43)[C@@H]2C)cc1 1.92
CC(C)C(O)C1C=CC2C(=O)N(c3ccccc3)C(=O)C2N1Nc1ccc([N+](=O)[O-])cc1 (stereo not given) -0.368
CC(C)C[C@@H]1NC(=O)[C@H](C(C)C)NC(=O)[C@@]23C(=O)N[C@@H](Cc4ccccc4)C2[C@H](C)[C@@]2(C)O[C@H]2C3/C=C/CC/C=C/CNC1=O (stereo not given in full) -0.319
CC1(C)[C@@H]2CC(C(O)C3C=CC4C(=O)N(c5ccccc5)C(=O)C4N3Nc3ccc([N+](=O)[O-])cc3)=C[C@H]1C2 (stereo not given in full) 0.323
COc1ccccc1CN1C(=O)c2ccccc2[C@@]2(Cc3ccccc3N(CC(C)C)C2=O)[C@@H]1c1ccc(CO)cc1 -0.412
CC1CC/C=C\[C@H]2OC34C=CCN(C(C)(C)C)C(=O)[C@H]3N(C(C)CO)C(=O)[C@@H]4C2C(=O)O1 (stereo not given in full) -0.22
O=C(NCCO)C1=C[C@H](Oc2ccccc2I)[C@@H](O)[C@H](N(Cc2ccco2)C(=O)Cc2ccccc2)C1 -0.78
CN(C)CCCC[C@@H]1NC(=O)[C@H]2C[C@@H](C(=O)NCCCCCCN)[C@@H](c3ccc(O)cc3)N2C1=O -0.256
COC(=O)C(CC#Cc1ccc2c(c1)[C@]1(C(=O)N2)[C@H](c2ccc(OCCO)cc2)N2[C@H](c3ccccc3)[C@H](c3ccccc3)OC(=O)[C@H]2[C@@H]1C(=O)N1CCc2cc(OC)c(OC)cc2C1)C(=O)OC -0.0688
[N-]=[N+]=Nc1ccccc1[C@H]1OC(c2ccc(OCCCO)cc2)=N[C@@]1(CCS(=O)(=O)c1ccccc1)C(N)=O 0.96
COC(=O)[C@@]1(Cc2ccc(F)cc2)[C@H]2c3cc(C(=O)N(C)C)n(Cc4ccccc4)c3C[C@H]2CN1C(=O)c1ccccc1 -0.379
COc1cc(COC(C)=O)ccc1OC(C)=O 1.42
CN1C(=O)C2C=CC(C(O)C#Cc3ccccc3)N(N3CCCCC3)C2C1=O (stereo not given) 0.236
NC(=O)NCC#Cc1ccc2c(c1)[C@]1(C(=O)N2)[C@H](C(N)=O)[C@H]2C(=O)O[C@H](c3ccccc3)[C@H](c3ccccc3)N2[C@@H]1c1ccc(O)cc1 0.712
CO[C@H]1O[C@H](CO)[C@@H](OC(=O)Nc2ccc(Oc3ccccc3)cc2)[C@H](OC(=O)Nc2ccc3c(c2)OCO3)[C@H]1OC(=O)Nc1ccc2c(c1)OCO2 1.09
CC(C)NC(=O)[C@@H]1c2ccccc2C(=O)N(C2Cc3ccccc3C2)[C@H]1c1ccc(CO)cc1 0.441
CCCc1cc2c(n1Cc1cc(F)cc(F)c1)C(C)C1CN(C(=O)c3ccccc3)C(C)(C(=O)OC)C21 (stereo not given) 0.587
[N-]=[N+]=Nc1ccccc1[C@@H]1OC(c2ccc(OCCCO)cc2)=N[C@]1(CCS(=O)(=O)c1ccccc1)C(N)=O 0.218
O=C1c2ccccc2[C@](Cc2ccccc2I)(C(=O)NCCN2CCOCC2)[C@H](c2ccc(CO)cc2)N1Cc1ccccc1Cl -0.0512
O=C(N1CCCCC1)[C@]1(Cc2ccccc2)N=C(c2ccc(OCCCO)cc2)O[C@@H]1c1ccccc1 0.558
CC(=O)NCCCC[C@@H]1NC(=O)[C@H]2C[C@@H](C(=O)NCCCCCCNC(=O)CS)[C@@H](c3ccc(O)cc3)N2C1=O -0.528
O=C(CS)NCCCCCCNC(=O)[C@@H]1C[C@@H]2C(=O)NCC(=O)N2[C@@H]1c1cccc(OCCO)c1 -0.252
CC[C@@H]1C=C(C(=O)O)[C@H](c2ccc(Br)cc2)N1S(=O)(=O)c1ccc(C)cc1 0.0798
CCOC(=O)C[C@H]1[C@H](OC(=O)c2ccccc2-c2ccccc2)[C@@H](NC(=O)CC(C)C)c2cc(OCCCO)ccc2N1C(=O)Cc1ccc(OC)cc1 6.91
CCCC[C@@H]1C[C@H]1[C@@H](NC(=O)c1cccs1)c1ccc(-c2ccccc2)cc1 1.35
COc1ccc(-c2cc3c(c(-c4ccc(Oc5ccccc5)cc4)n2)[Si](C(C)C)(C(C)C)OC3)cn1 -0.127
CC(C)C(=C=CC[C@@H](O)c1ccc(OCCO)cc1)C[C@@H](O)COCc1ccccc1 6.97

From PubChem BioAssay
